Assay results taken from PubChem BioAssay AID1159580 (chemical genetic matrix, 2015).
“And” between values parts separate entries of the source, which are not always exact repeats. Equal values may be shown once. Out of some 5,500 compounds screened, about 2,000 (36%) were called active. Another 18% or so got no clear call; they are omitted. Rule as the data show it: active = normalized growth mostly below about 0.91 (no sharp cut-off); inconclusive = no clear call, values can overlap the other calls; inactive = mostly above about 0.92. The list shows a part of the results.

Experiment: chemical genetic growth profiling, strain panel (AID 1159580);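 also: tested at 20 µM; growth read once vehicle control cultures reached saturation at 30 °C; 1 = growth at the plate median or of vehicle wells; lower values mean less growth of the strain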
Details: S. cerevisiae deletion strains, growth OD

Measured: normalized growth

NC[C@H]1O[C@H](O[C@H]2[C@H](O)[C@@H](O[C@H]3O[C@H](CO)[C@@H](O)[C@H](N)[C@H]3O)[C@H](N)C[C@@H]2N)[C@H](N)C[C@@H]1O
inactive: locus YAL013W, strain DEP1, active compounds read low 1 | locus YAL021C, strain ccr4, active compounds read low 0.979 | locus YAL026C, strain drs2, active compounds read low 1.01 | locus YAL030W, strain snc1, active compounds read low 1.01 | locus YBL061C, strain skt5, active compounds read low 1.01 | locus YBR009C, strain hhf1, active compounds read low 1.05 | locus YBR021W, strain FUR4, active compounds read low 1.02 | locus YBR023C, strain chs3, active compounds read low 1.01 | locus YBR171W, strain sec66, active compounds read low 1.01 | locus YBR229C, strain ROT2, active compounds read low 1.01 | locus YBR231C, strain swc5, active compounds read low 0.987 | locus YBR279W, strain paf1, active compounds read low 1.02 | locus YCL011C, strain gbp2, active compounds read low 1.02 | locus YCL016C, strain dcc1, active compounds read low 1.02 | locus YCL029C, strain bik1, active compounds read low 1.02 | locus YCL061C, strain MRC1, active compounds read low 0.994 | locus YCL069W, strain vba3, active compounds read low 1.01 | locus YCR088W, strain abp1, active compounds read low 1.01 | locus YDL005C, strain med2, active compounds read low 1 | locus YDL035C, strain GPR1, active compounds read low 1 | locus YDL040C, strain nat1, active compounds read low 1.02 | locus YDL074C, strain BRE1, active compounds read low 0.971 | locus YDL101C, strain DUN1, active compounds read low 0.997 | locus YDL134C, strain PPH21, active compounds read low 1.01 | locus YDL185W, strain tfp1, active compounds read low 1 | locus YDL192W, strain arf1, active compounds read low 1.01 | locus YDR001C, strain nth1, active compounds read low 1.01 | locus YDR069C, strain doa4, active compounds read low 0.985 | locus YDR101C, strain arx1, active compounds read low 1.02 | locus YDR137W, strain rgp1, active compounds read low 0.99 | locus YDR159W, strain sac3, active compounds read low 0.987 | locus YDR162C, strain NBP2, active compounds read low 1.01 | locus YDR195W, strain ref2 1.01 | locus YDR297W, strain sur2, active compounds read low 1.01 | locus YDR318W, strain mcm21, active compounds read low 1.02 | locus YDR334W, strain swr1, active compounds read low 1.02 | locus YDR335W, strain msn5, active compounds read low 1.01 | locus YDR388W, active compounds read low 1.02 | locus YDR392W, strain spt3, active compounds read low 0.907 | locus YDR502C, strain sam2, active compounds read low 1 | locus YEL003W, strain gim4, active compounds read low 1.03 | locus YEL037C, strain rad23, active compounds read low 1.02 | locus YEL061C, strain CIN8 (second series), active compounds read low 1.02 | locus YEL061C, strain CIN8, active compounds read low 0.988 | locus YER015W, strain faa2, active compounds read low 1.02 | locus YER016W, strain bim1, active compounds read low 1.01 | locus YER110C, active compounds read low 1.01 | locus YER111C, strain swi4, active compounds read low 1.01 | locus YER155C, strain BEM2 (second series), active compounds read low 0.911 | locus YER155C, strain BEM2, active compounds read low 1.02 | locus YER167W, strain BCK2, active compounds read low 1.01 | locus YFR010W, strain ubp6, active compounds read low 1.02 | locus YGL078C, strain dbp3, active compounds read low 1 | locus YGL086W, strain mad1, active compounds read low 0.991 | locus YGL167C, strain pmr1, active compounds read low 1.01 | locus YGL173C, strain kem1, active compounds read low 1.01 | locus YGL227W, strain vid30, active compounds read low 1.01 | locus YGL240W, strain doc1, active compounds read low 0.978 | locus YGL248W, strain PDE1, active compounds read low 0.999 | locus YGL253W, strain hxk2, active compounds read low 1.01 | locus YGR135W, strain pre9, active compounds read low 1.01 | locus YGR252W, strain gcn5, active compounds read low 0.944 | locus YHR013C, strain ard1, active compounds read low 0.952 | locus YHR027C, strain rpn1, active compounds read low 1.02 | locus YHR030C, strain SLT2, active compounds read low 1.01 and 0.98 | locus YHR079C, strain IRE1 (second series), active compounds read low 1.02 | locus YHR079C, strain IRE1, active compounds read low 0.985 | locus YHR094C, strain hxt1, active compounds read low 1.02 | locus YHR129C, strain ARP1, active compounds read low 1.01 | locus YHR142W, strain chs7, active compounds read low 1.03 | locus YHR200W, strain rpn10, active compounds read low 1.01 | locus YIL066C, strain RNR3, active compounds read low 1 | locus YIL073C, strain SPO22, active compounds read low 1.05 | locus YIL125W, strain kgd1, active compounds read low 1 | locus YIR030C, strain dcg1, active compounds read low 1.02 | locus YJL092W, strain hpr5, active compounds read low 1.02 | locus YJL095W, strain BCK1 (second series), active compounds read low 1.04 | locus YJL095W, strain BCK1, active compounds read low 0.985 and 0.999 | locus YJL115W, strain asf1, active compounds read low 1.01 | locus YJL129C, strain trk1, active compounds read low 1 | locus YJL134W, strain LCB3, active compounds read low 1.01 | locus YJL154C, strain vps35, active compounds read low 1.02 | locus YJL164C, strain tpk1, active compounds read low 1.03 | locus YJL166W, strain qcr8, active compounds read low 0.979 | locus YJL168C, strain set2, active compounds read low 1.01 | locus YJL187C, strain SWE1 (second series), active compounds read low 1 | locus YJL187C, strain SWE1, active compounds read low 1.03 | locus YJR043C, strain POL32, active compounds read low 0.98 | locus YJR066W, strain TOR1, active compounds read low 0.951
